# Measured values as given in PubChem BioAssay AID687036 (The Scripps Research Institute Molecular Screening Center, 2013).
# The campaign covered roughly 3,300 compounds. About 1,400 (42%) were called active. So high a share suggests a set chosen from earlier hits. Not all results are given here. Unmarked numbers belong to inactive results.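 The calls were made as follows: active = mean inhibition across replicates above the hit cutoff derived for the earlier primary screen (cut at about 22% in these data); inactive = the rest.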
# Molecular target: Protein arginine N-methyltransferase 1 (Homo sapiens) (UniProt Q99873)
# Test: PRMT1 methyltransferase inhibitors, confirmation, biochemical, fluorescence polarization, triplicate (AID 687036)
# Settings: recombinant His-PRMT1, activity-based probe fluorescence polarization; at 2.79 µM; hits give high values
# Sequence of Protein arginine N-methyltransferase 1 (Homo sapiens) (Q99873 whole entry, looked up): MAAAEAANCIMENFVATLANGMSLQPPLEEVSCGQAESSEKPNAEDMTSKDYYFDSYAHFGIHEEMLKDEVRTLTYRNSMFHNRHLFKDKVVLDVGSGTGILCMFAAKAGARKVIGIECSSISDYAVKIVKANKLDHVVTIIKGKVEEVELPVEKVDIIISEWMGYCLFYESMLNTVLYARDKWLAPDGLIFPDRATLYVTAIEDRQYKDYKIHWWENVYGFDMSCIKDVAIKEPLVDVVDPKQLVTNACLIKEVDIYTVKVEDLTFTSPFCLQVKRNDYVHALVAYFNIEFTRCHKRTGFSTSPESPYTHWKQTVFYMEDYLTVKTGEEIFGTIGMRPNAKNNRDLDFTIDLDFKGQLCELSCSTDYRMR
row,Compound,inhibition
1,Clc1ccccc1CSc1nnc(-c2ccco2)c(-c2ccco2)n1,65.4% (active)
2,O=C(O)c1ccccc1CSc1nc2ccccc2s1,33.2% (active)
3,CC(=O)Nc1ccc(C(=O)Nc2nc(-c3cc(C)n(Cc4ccccc4)c3C)cs2)cc1,5.86%
4,CCc1ccc(NC2Nc3cc(C)nn3S2)cc1 (configuration not stated),6.49%
5,Cn1sc(=O)c2cc(S(=O)(=O)NC3CC3)ccc21,32% (active)
6,Fc1ccc(COc2cccc(-c3n[nH]c(=S)o3)c2)cc1,14.3%
7,CC(=O)NC1=NC(=O)CS1,15.3%
8,O=C(Cc1ccc(-c2ccccc2)cc1)NC(c1ccccc1)c1ccccc1,3.32%
9,Cc1cccc(CS(=O)(=O)c2ncc(Cl)c(C(=O)Nc3ccc(F)cc3)n2)c1,18.9%
10,CC(=O)N1CCN(C(=O)c2cc(-c3ccc(C)o3)nc3ccccc23)CC1,13%
11,C=CCn1c(=S)[nH]c2scc(-c3ccco3)c2c1=O,56.8% (active)
12,Cc1ccc(/C=C/C(=O)Nc2ccc([N+](=O)[O-])c(NC(=O)/C=C/c3ccc(C)o3)c2)o1,60.6% (active)
13,Cc1ccc(-n2nc(-c3ccco3)cc2C(=O)NCc2cccnc2)cc1,19.5%
14,COc1cc(NC(=S)N2CCCC(C)C2)c(OC)cc1Cl (configuration not stated),44.5% (active)
15,CSc1c(SCc2ccccc2)cnn(Cc2ccccc2)c1=O,18.4%
16,COc1ccc(NC2=CC(=S)NC(C)(C)C2)cc1,-3.18%
17,Cc1cc2nc(-c3ccco3)c(Cc3cccc(F)c3)n2c(C)c1Br,20.8%
18,COc1ccc(NC(=O)c2ccc(C#CC(C)(C)O)cc2)cc1,3.21%
19,CCOC(=O)Cc1csc(NC(=O)CSc2nc(C)cc(=O)[nH]2)n1,61.6% (active)
20,OCCn1c(-c2ccccc2)csc1=Nc1ccccc1,-0.19%
21,COc1ccccc1-n1c(-c2cc(-c3ccco3)[nH]n2)n[nH]c1=S,2.25%
22,CCc1ccc(-n2c(=S)sc3c(=O)n(-c4ccccc4OC)c(=S)[nH]c32)cc1,14.1%
23,S=c1[nH]nc2c3c4c(sc3ncn12)CCCC4,17.1%
24,CCOC(=O)N1C(=O)C[C@](Sc2ccc(C)cc2)(C(=O)OC)[C@H]1c1ccccc1,60.5% (active)
25,O=C(NC(Cc1c[nH]c2ccccc12)C(=O)O)/C(=C/c1ccco1)NC(=O)c1ccccc1 (configuration not stated),9.09%
26,CCOc1cccc(/C=N/N2C(=O)CSC2=S)c1O,83.2% (active)
27,COc1ccc(NC(=O)CSc2nc(SC)ns2)c(OC)c1,30.5% (active)
